Screens from PubChem.
A selection: hits, their analogues and other compounds. The true share with any hit is near 3.2%.
S16 viability – cytotoxicity in S16 Pmp22-F2sN Schwann cells. S16 Pmp22-F2sN Schwann cells viability, CellTiter-Glo, 24 h. Potency, µM (top dose mostly 57.5 µM), for the others: at the top dose activity change, negative = cytotoxicity, hits mostly cytotoxic. 43,000 tested, 0.48% active; note: nearly all actives have a fitted effect of over 65% in size
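S16 Schwann cells carrying the Pmp22-F2sN reporter, seeded in 1536-well format, were exposed to library compounds for 24 h at 37C. Viability was read as CellTiter-Glo luminescence after 15 min at room temperature.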
p53null 32C tox – p53 null cell cytotoxicity, permissive temperature; Potency, µM (highest dose often 46.1 µM), for the others: top-dose activity change, negative = cytotoxicity, most hits filed as cytotoxic; H1299-neo p53 null cells, ATP luminescence, 24 h, 32C; AID 903; 55,000 tested, 0.62% active;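 note: 0% = DMSO only and -100% = full killing by 100 µM tamoxifen; nearly all actives have a fitted effect of over 55% in size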
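ATP-content luminescence in p53-null H1299-neo cells after 24 h compound exposure (up to 46 uM) at 32C permissive temperature; 0% and 100% killing set by DMSO and 100 uM tamoxifen; Hill-equation AC50.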
mTORC1 inh – reduces mTORC1 signaling in Tsc2 and p53 null MEF cells; 44,000 tested, 0.78% active; Tsc2-/- p53-/- MEF, phospho-rpS6 immunofluorescence/PI, 24 h; Potency, µM (doses to about 38.3 µM), without a hit: at the top dose activity change, negative = inhibition, usual class: inhibitors;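 note: plate controls were DMSO for no effect and rapamycin for full effect; nearly all actives have a fitted effect of over 50% in size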
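Cell-based qHTS: Tsc2-/- p53-/- MEF, 24 h cpd, 37 °C; fix/perm, anti-phospho-S6 Alexa-488 + PI; Acumen 488 nm scan; pS6/PI ratio, % positive cells; rapamycin 7.5 nM = inhibition ref; PI count = viability.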
PMP22 txn – modulators of PMP22 gene transcription in S16 Schwann cells; S16 Pmp22-F2sN Schwann cells (luciferase reporters placed in the Pmp22 gene), FLuc/NLuc coincidence luminescence, 24 h; Potency, µM (top dose mostly 57.5 µM), for the others: at the highest dose activity change, negative = inhibition, usual class: inhibitors; 43,000 tested, 2% active; AID 1508649; active = clear falling dose curves in both reporters; inconclusive = both reporters move, but less clearly or upward; inactive = either reporter flat; the % is the NLuc reporter signal
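qHTS, 1536-well. Cells seeded, compounds added by pin tool, 24 h 37C. Nano-Glo reagent 1 (lysis/FLuc), 10 min RT, read; Stop&Glo, 10 min RT, read NLuc.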
p53null 39C tox – p53 null cell cytotoxicity, nonpermissive temperature; 55,000 tested, 0.97% active; H1299 p53-null (neo) cells, 39C, ATPlite viability, 24 h; Potency, µM (top dose mostly 46.1 µM), without a hit: at the top dose activity, negative = cell killing, actives largely listed as cytotoxic;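 note: 0% = DMSO only and -100% = full killing by 100 µM tamoxifen; nearly all actives have a fitted effect of over 50% in size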
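Concentration-response (up to 46 uM) was run for 24 h at the nonpermissive 39C on H1299-p53A138V or H1299-neo cells. ATP content was measured with ATPlite luminescence. AC50 values were Hill-modeled after normalizing between DMSO and 100 uM tamoxifen killing.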
Numbers without * were called inactive; ? = inconclusive; / = no result shown. Unless noted, calls come from the whole dose curve; as a rule, active = well fitted curve in the direction sought with a large enough effect; inconclusive = small, poorly fitted or top-dose-only effect, or another doubt; inactive = no such curve, though single readings can be large; an effect the other way counts as inactive or inconclusive. Unless noted, % is set by controls: 0 for no effect and ±100 for the full control effect; potency is the fitted concentration of half-maximal effect.

SMILES	S16 viability	p53null 32C tox	mTORC1 inh	PMP22 txn	p53null 39C tox
Cc1ccc(Nc2nc(Nc3ccc(C)c(C)c3)nc(N3CCOCC3)n2)cc1C	?	-4.2%	1.04µM*	-0.3%	24.4%
Cc1ccc(-c2cc(C(=O)NCCc3ccccc3)c3ccccc3n2)cc1C	-29.6%	-17.9%	11.1%	-75.5%	10.2%
CCOC(=O)c1c(-c2ccccc2)oc2ccc(N(C(C)=O)S(=O)(=O)c3ccccc3)cc12	/	6.0%	5.9%	/	-11.6%
Cc1ccc2sc(-c3ccc(N)cc3)nc2c1	-2.2%	2µM*	-11.4%	-25.9%	1.58µM*
O=C(Nc1ccc2oc(-c3ccc4ccccc4c3)nc2c1)c1cc(Br)ccc1Cl	-4.4%	-3.9%	16.5µM*	?	-15.4%
CCCCNc1sc(S(=O)(=O)CC)nc1S(=O)(=O)c1ccc(C)cc1	1.5%	6.5%	-12.3%	-0.4%	-15.2%
COCCNC(=O)CSc1nnc(NC(=O)Nc2ccc(C)cc2)s1	6.3%	12.6µM*	0.2%	4.4%	2.8%
Cc1nn(C(C)C(=O)NC2CCC(C)CC2)c(=O)c2c1sc1ccccc12 (stereo unspecified)	6.9%	?	2.07µM*	?	20µM*
Cc1cc2c(cc1NC(=O)c1ccc(C(C)(C)C)cc1)n(C)c(=O)c(=O)n2C	?	-7.8%	-12.3%	?	-6.6%
CSc1ccc(CCNC(=O)Cn2ncc3c(=O)oc4ccc(C)cc4c32)cc1	9.9%	?	1.3%	-22.7%	3.5%
COC(=O)c1c(C)oc2ccc(N(C(=O)c3ccncc3)S(=O)(=O)c3ccc(Br)cc3)cc12	?	6.6%	?	?	?
CC(=O)N1CCc2cc(CNS(=O)(=O)c3cccs3)ccc21	-1.1%	-20.1%	?	?	-24.9%
CCOc1ccc(-c2cn3c(n2)sc2cc(C(=O)NCCCN(CC)CC)ccc23)cc1	10µM*	-3.4%	-4.1%	4.47µM*	3.5%
CCn1c(CN2CCCCC2)nc2cc(NC(=O)c3ccccc3[N+](=O)[O-])ccc21	-7.3%	13.8%	-9.8%	?	-18.0%
CCCCN(C)CCNC(=O)C1CCN(c2nc3ccc(CC)cc3s2)CC1	?	?	11.7µM*	?	3.16µM*
Cc1ccc2nc(-c3cccc(N)c3)[nH]c2c1	/	12.6µM*	/	/	?
Oc1ccc(Nc2nc(-c3ccc(Cl)cc3)nc3ccccc23)cc1	?	?	?	?	15.8µM*
Cn1nc(-c2ccccc2F)c2cc(C(=O)NCCc3ccc(Cl)cc3)sc21	?	27.6%	-13.1%	?	21.1%
O=S(=O)(NCCc1csc2nc(-c3ccccc3)nn12)c1cc(F)ccc1F	-1.9%	-12.2%	-13.5%	-18.3%	5.5%
CCc1ccc2nc(N3CCC(C(=O)O)CC3)sc2c1	-3.0%	7.94µM*	-1.5%	23.7%	5.01µM*
CC(C)c1ccc(NS(=O)(=O)c2ccc3nc(-c4ccccc4)[nH]c3c2)cc1	-25.9%	?	-1.3%	?	20µM*
O=C(Nc1ccc(Br)cc1)c1ccc(F)c(S(=O)(=O)NC2CCCCCC2)c1	?	46.2%	-16.7%	?	5.1%
Cc1cccc(NC(=O)CCNS(=O)(=O)c2cccc3nonc23)c1	16.3%	0.5%	-19.3%	3.4%	-11.8%
COc1ccc(CNC(=O)c2cc(-c3ccc(OC)cc3)nc3n[nH]c(-c4cccc([N+](=O)[O-])c4)c23)cc1	3.4%	4.0%	0.6%	?	14.3%
CCOc1ccc(C(C)C)cc1S(=O)(=O)Nc1cccc(-c2ccc(N3CCOCC3)nn2)c1	/	-18.3%	-2.1%	/	0.3%
CC(C)(C)c1ccc(C2=NC(C)(C)N(CC(=O)Nc3ccc(F)c(F)c3)C2=O)cc1	-12.3%	2.8%	0.6%	?	12.6µM*
